Source: paper PMC4336329 (PLoS ONE, 2015)
About 14,000 (4.5%) of roughly 310,000 compounds showed an effect of 50% or more. Effects have a minus sign here. What follows is part of a selection rich in strong results, with near analogues and random picks from the rest.

Each molecule was assayed against human ether-à-go-go-related gene (hERG) potassium channel (human, UniProt Q12809) (assay: primary screen, population patch clamp on CHO cells stably expressing hERG; higher = less effect of the substance).
Sequence of human ether-à-go-go-related gene (hERG) potassium channel (Q12809 whole entry, looked up): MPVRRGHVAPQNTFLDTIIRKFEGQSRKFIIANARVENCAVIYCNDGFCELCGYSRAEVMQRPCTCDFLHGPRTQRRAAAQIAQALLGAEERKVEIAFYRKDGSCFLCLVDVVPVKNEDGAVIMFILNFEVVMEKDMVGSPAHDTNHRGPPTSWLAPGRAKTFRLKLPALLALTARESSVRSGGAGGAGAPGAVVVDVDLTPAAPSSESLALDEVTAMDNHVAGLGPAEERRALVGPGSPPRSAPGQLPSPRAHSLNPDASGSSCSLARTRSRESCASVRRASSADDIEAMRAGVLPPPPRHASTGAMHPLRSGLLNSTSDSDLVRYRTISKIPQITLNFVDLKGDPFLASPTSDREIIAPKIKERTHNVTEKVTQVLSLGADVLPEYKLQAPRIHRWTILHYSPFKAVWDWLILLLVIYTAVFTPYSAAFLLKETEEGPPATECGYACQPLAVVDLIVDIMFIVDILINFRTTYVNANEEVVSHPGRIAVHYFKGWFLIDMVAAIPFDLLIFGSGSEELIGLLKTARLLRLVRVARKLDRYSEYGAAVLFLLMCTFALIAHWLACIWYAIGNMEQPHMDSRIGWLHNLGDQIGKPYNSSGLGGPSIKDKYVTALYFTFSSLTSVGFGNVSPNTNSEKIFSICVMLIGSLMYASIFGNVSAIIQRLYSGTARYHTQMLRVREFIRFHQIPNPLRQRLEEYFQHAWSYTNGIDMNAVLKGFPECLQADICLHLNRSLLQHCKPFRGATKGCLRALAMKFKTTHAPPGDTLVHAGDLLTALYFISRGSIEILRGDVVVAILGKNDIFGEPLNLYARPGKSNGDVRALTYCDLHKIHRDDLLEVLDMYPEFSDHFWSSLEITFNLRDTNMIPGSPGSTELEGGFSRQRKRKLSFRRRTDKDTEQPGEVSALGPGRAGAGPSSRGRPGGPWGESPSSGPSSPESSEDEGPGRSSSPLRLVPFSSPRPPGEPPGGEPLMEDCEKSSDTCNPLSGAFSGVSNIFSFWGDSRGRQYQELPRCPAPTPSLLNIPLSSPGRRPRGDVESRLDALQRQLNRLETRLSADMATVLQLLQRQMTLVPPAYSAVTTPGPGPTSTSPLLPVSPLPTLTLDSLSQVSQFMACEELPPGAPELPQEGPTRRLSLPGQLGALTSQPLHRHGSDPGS
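Note: peak tail current of the secondary pulse compared with the same well before compound.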

Structure (SMILES)	hERG current change (%, negative = inhibition) at 10uM [%]
COc1ccc(C(=O)N/C(=C\c2cccc3ccccc23)C(=O)N2CCN(C)CC2)cc1OC	-50.6
Cc1ccc(NC(=S)N2CCN(Cc3ccc4c(c3)OCO4)CC2)c(C)c1	-1.01
OCc1ccccc1N=c1ssnc1Cl	15.9
Oc1ccccc1-[n+]1c(-c2ccccc2)cc(-c2ccccc2)c(O)c1-c1ccccc1.[O-][Cl+3]([O-])([O-])[O-]	15.1
CCOC(=O)C1CCN(c2c(NCc3ccc(C(=O)N(C)Cc4ccccc4)cc3)c(=O)c2=O)CC1	-65.2
CC(Oc1ccc2c(-c3ccccc3)cc(=O)oc2c1)C(=O)N[C@H](Cc1c[nH]c2ccccc12)C(=O)O (stereo partly shown)	7.48
Cc1cc(C)nc(SCCn2c(N3CCCCC3)nc3c2c(=O)n(C)c(=O)n3C)n1	-4.05
Cl.OC(COc1ccc(Cl)cc1Cl)CN1CCc2ccccc2C1 (stereo not shown)	-58.6
CC(C)(C)N/N=C/c1cc(Cl)cc([N+](=O)[O-])c1O.Cl	-10.9
Cc1ccc(S(=O)(=O)N2CCC(C(=O)NCc3ccccc3CN3CCCC3)CC2)cc1C	-68.7
CC(=O)c1cn(CC(=O)NCc2cccnc2)c2ccccc12	3.67
Cc1ccc2cc(CN(CCN(C)C)C(=O)Nc3ccc(Cl)cc3)c(=O)[nH]c2c1	-70.5
Cc1ccc(/C=N/NC(=O)c2ccco2)s1	-2.98
O=C(c1cccc(C(F)(F)F)c1)C1CCCN(C(=O)CCc2cnccn2)C1 (stereo not shown)	-15.6
O=C(O)c1cc(S(=O)(=O)N2CCCCCC2)ccc1Cl	20
N#Cc1ccc(OCC(=O)Nc2ccncc2)cc1	18.1
O=C(CCC(=O)N1CCN(S(=O)(=O)c2ccccc2)CC1)NC1CCCc2ccccc21 (stereo not shown)	-13.5
c1ccc(CN2CCN(c3ncccn3)CC2)cc1	11.6
O=C(c1ccc(-n2cncn2)c([N+](=O)[O-])c1)N1CCN(S(=O)(=O)c2ccc(Cl)cc2)CC1	-61.4
CCOC(=O)C(C)Sc1nnc(CSc2nc3nc(C)cc(C)n3n2)o1 (stereo not shown)	9.3
O=C(COc1ccc(Cl)cc1)N1CCN(c2ccc([N+](=O)[O-])c(N3CCOCC3)c2)CC1	-71.5
Cn1c(N)c(C(=O)COC(=O)/C=C/c2ccc(Cl)cc2)c(=O)n(C)c1=O	-43.3
CN1CCN(S(=O)(=O)c2ccc(N(C)Cc3ccc(C(F)(F)F)cc3)c([N+](=O)[O-])c2)CC1	-5.45

Structure (SMILES)	hERG current change (%, negative = inhibition) at 10uM [%]
CCOc1ccccc1-c1cc(C(=O)N/N=C/c2cccnc2)c2ccccc2n1	-6.35
COc1cc(OC)cc(C(=O)OCC(=O)c2cc(C)n(CC3CCCO3)c2C)c1 (stereo not shown)	-39
CCN(C(=O)COC(=O)c1ccc(OC)c(S(=O)(=O)N(C)Cc2ccccc2)c1)C1CCS(=O)(=O)C1 (stereo not shown)	-30.9
O=C(CNC(=O)c1ccc(OC(F)F)cc1)Nc1cccc(S(=O)(=O)N2CCCC2)c1	-70.3
COC(=O)COc1cccc(/C=N/NC(=O)CCSc2ccccc2)c1	-15.7
CC1=C(/C=C/c2ccccc2)CCN(C)C1.Cl	-24.6
O=C(NCCCN1CCCC1=O)c1cccc(C(F)(F)F)c1	-3
CN1C(=O)C(CC(=O)Nc2ccc(F)cc2)N(CCCc2ccccc2)C1=S (stereo not shown)	0.0595
Cc1cccc(NC(=O)CSCC(=O)Nc2ccc(S(=O)(=O)N3CCOCC3)cc2)c1	-5.21
Cc1ccc(N(CCC(=O)N2CCOCC2)S(=O)(=O)c2ccccc2)cc1	-8.57
O=C(N/N=C/c1ccc(-c2ccccc2[N+](=O)[O-])o1)c1cncc(Br)c1	-6.97
O=C(CCS(=O)(=O)c1cccc2nonc12)Nc1cccc2c1CCCC2	4.5
Cc1ccc(N=CC2=C(O)CC(c3ccccc3Cl)CC2=O)cc1 (stereo not shown)	-6.91
CN1CCN(CCCNC(=O)CCN2C(=O)COc3ccccc32)CC1	0.334
N#Cc1cc2c(nc1SCC(=O)Nc1ccc(Cl)cc1)C1CCN2CC1	-7.69
Nc1cc(=O)[nH]c(SCc2nnnn2-c2ccc(Cl)cc2)n1	4.04
Clc1ccc2c(NNc3ccccc3Cl)ccnc2c1	7.9
Cc1occc1C(=O)NNC(=O)CN1C(=O)NC(C)(c2ccccc2)C1=O (stereo not shown)	19.1
Cc1cc(Cl)ccc1C(=O)C1CCCN(C(=O)c2cc(C(C)C)no2)C1 (stereo not shown)	-22.7
O=C(c1ccc(F)cc1)N1CCC(N2CCOCC2)CC1	-5.45
CCCNC(=S)Nc1ccc(Br)cc1	11.8
CC(Cc1ccc(Cl)cc1)N1CCC(n2nccc2NC(=O)C2CCCC2)CC1 (stereo not shown)	-76.3
CN(C)S(=O)(=O)c1cccc(-c2nn(-c3ccccc3)cc2/C=C2\SC(=S)NC2=O)c1	20.1
